Screening results (PubChem)
Sampled rows, rich in hits. Any-hit rate of the full collection: about 2.2%.
KLF5 inhibitor = inhibitors of KLF5 expression | 290,000 tested, 0.23% active | DLD-1 KLF5 promoter-luciferase reporter, luminescence | inhibition, % at 5 µM;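 active = inhibition above a per-plate limit of that plate's mean compound inhibition plus 3 SD, cut at about 60% in these data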;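 note: 0% = DMSO wells and 100% = LY294002 at 200 µM; higher means less KLF5 promoter-driven luciferase light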
APP 5UTR inh = APP translation inhibition; AID 1285; inhibition, % at 2 µM; 190,000 tested, 0.82% active; SH-SY5Y APP 5'UTR-luciferase reporter, luminescence;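 active = inhibition above a set limit, derived from the sample mean plus 3 SD, cut at about 45% in these data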
Ba/F3 V617F tox = lowers viability of Ba/F3 cells expressing EpoR and JAK2V617F | ATP luminescence | inhibition, % at 5.6 µM | 220,000 tested, 1.1% active | AID 1446;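 active = inhibition above the campaign mean plus 3 SD over all tested compounds, cut at about 24% in these data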;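 note: cytokine-independent growth of Ba/F3 cells driven by EpoR plus mutant JAK2; 0% = DMSO-treated cells and 100% = JAK inhibitor I control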
IEC-6 tox-1 = kills IEC-6 intestinal cells in KLF5 counter-screen; IEC-6 cytotoxicity, luminescence viability; inhibition, % at 5 µM; 290,000 tested, 0.78% active; in the data active = inhibition above about 22%;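 note: 0% = plate median of test compound wells and 100% = cytotoxic reference compound wells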
BaF3 tox = parental Ba/F3 viability inhibition as JAK2V617F counter-screen | CellTiter-Glo ATP luminescence | inhibition, % at 5.6 µM | 220,000 tested, 1.1% active | AID 1486;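 active = inhibition above a per-campaign cutoff, the mean inhibition of all tested compounds plus 3 SD, cut at about 27% in these data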;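 note: 0% = DMSO wells and 100% = JAK Inhibitor I control wells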
aSyn UTR inh = MLPCN primary screen, SNCA 5' untranslated region. alpha-synuclein 5'UTR reporter, inhibitor activity. inhibition, % (tested at 7.5 µM). 300,000 tested, 0.82% active; in the data active = inhibition above about 60%;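 note: H4 neuroglioblastoma cells stably carrying SNCA 5'UTR luciferase fusion; 0% = DMSO wells and 100% = positive control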
KLF5 inh confirm = confirmation of KLF5 inhibitors | DLD-1 KLF5 promoter firefly luciferase reporter, luminescence | 610 tested, 79% active | shares compounds with KLF5 inhibitor | inhibition, % at 4 µM;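 active = inhibition above a set limit taken from the earlier primary screen, cut at about 63% in these data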;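 note: 0% = DMSO wells and 100% = LY294002 at 200 µM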
IEC-6 tox-2 = rat IEC-6 cytotoxicity, KLF5 inhibitor counter-screen. AID 1905. 610 tested, 56% active. IEC-6 rat intestinal cells, viability luminescence. inhibition, % at 4 µM. shares compounds with KLF5 inhibitor; in the data active = inhibition above about 23%;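 note: cells exposed to compounds for 48 hours before viability read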
The depositor's hits bear a star; / = no result shown.

SMILES	KLF5 inhibitor	APP 5UTR inh	Ba/F3 V617F tox	IEC-6 tox-1	BaF3 tox	aSyn UTR inh	KLF5 inh confirm	IEC-6 tox-2
Cc1cc(C(C)(C)C)cc(C)c1CCNC(=O)c1ccc[n+]([O-])c1	9.0	/	/	1.5	/	17.7	/	/
CSc1nnc(NC(=O)c2ccc3c(c2)OCO3)s1	74.8*	/	/	-2.6	/	81.4*	61.6	-1.8
Cc1ccc2nc(NC(=O)[C@H](C)N3C(=O)C4CC=CCC4C3=O)sc2c1 (some centres not stated)	73.6*	17.5	-3.9	4.5	1.5	62.8*	56.4	2.7
O=C(c1ccc2c(c1)C(=O)N(CCCO)C2=O)c1ccc2c(c1)C(=O)N(CCCO)C2=O	26.2	0.6	0.9	2.3	3.7	/	/	/
O=C(CCCc1ccccc1)c1ccc2c(c1)OCCO2	70.2*	-41.7	4.9	3.1	5.0	86.2*	88.2*	-5.4
CCOc1ccc(Nc2nc(N)c3ccccc3n2)cc1	81.3*	/	/	20.1	/	102.3*	55.6	10.1
O=C(CCNC(=O)Cn1cnc2ccccc2c1=O)NCC1COc2ccccc2O1 (configuration not stated)	7.7	-2.5	-1.6	3.3	0.6	3.2	/	/
COC(=O)c1cc(C(=O)N2CCN(c3ccccc3OC)CC2)cc([N+](=O)[O-])c1	73.6*	92.5*	67.0*	69.0*	70.6*	43.7	79.6*	63.1*
C=CCNC(=O)/C(=C\c1ccco1)NC(=O)c1ccco1	-2.9	/	/	-0.5	/	3.9	/	/
COc1ccc(Cc2nnc(NC(=O)Cc3cccs3)s2)cc1OC	-0.4	3.8	-2.0	-8.2	0.6	-23.5	/	/
C/C(=N\NC(=O)c1ccccc1NC(=O)c1ccc(Cl)cc1)c1ccncc1	65.0*	-62.1	18.7	13.0	20.7	28.0	107.0*	66.9*
O=C(c1ccccc1)N1CCN(CC(O)COCC2CC=CCC2)CC1 (configuration not stated)	-9.5	-6.7	-2.4	0.4	2.3	-12.8	/	/
CC(C)(C)c1cc(S(=O)(=O)CCc2ccccn2)cc(C(C)(C)C)c1F	5.3	-24.4	-5.5	1.2	0.6	33.4	/	/
COc1ccc(S(=O)(=O)Cc2ccc(C(=O)N3CCN(c4cccc(C)c4C)CC3)o2)cc1	-8.3	-14.5	0.9	2.2	4.5	7.1	/	/
Cc1nc2ncccn2c1-c1csc(Nc2ccccc2)n1	-29.0	6.0	-0.8	4.3	2.5	-15.8	/	/
O=C1CCN(C(=O)/C=C/c2ccccc2)c2ccccc21	-8.4	-15.3	3.6	0.4	6.9	-38.9	/	/
COc1ccc([N+](=O)[O-])cc1N(CC(=O)NCCSc1ccc(C)cc1)S(C)(=O)=O	-28.1	4.2	2.9	-2.0	-2.9	-5.9	/	/
c1ccc(-c2ccc(-c3nc(-c4ccccn4)no3)cc2)cc1	83.6*	46.1*	11.9	8.0	12.4	147.2*	104.4*	14.2
COC(=O)N=Nc1c(O)[nH]c2ccc(Br)cc12	-39.4	/	0.2	-4.5	-10.3	-26.0	/	/
CCCCCCCCCn1ccc(=N)cc1	71.7*	/	98.7*	54.3*	95.7*	81.9*	61.7*	54.9*
CN(C)CCNC(=O)C(=O)NCC1OCCN1S(=O)(=O)c1cc(F)ccc1F (configuration not stated)	-7.4	/	/	0.2	/	11.9	/	/
Cc1ccn2c(CN(C)CCn3nc(C)cc3C)c(C(=O)N3CCCCCC3)nc2c1	-20.0	-6.1	-2.6	2.4	-0.4	-13.9	/	/
COc1cccc(/C=N/Nc2ncccc2[N+](=O)[O-])c1OC	81.4*	/	16.6	11.6	14.2	91.6*	29.9	22.6*
Cc1ccc(-c2nc(-c3ccccn3)no2)cc1	88.2*	39.2	23.2	16.2	20.6	99.3*	99.6*	41.6*
Cc1cccc(Nc2nc(N)nc(CCl)n2)c1	20.2	/	14.0	14.0	-2.7	-53.4	/	/
SMILES	KLF5 inhibitor	APP 5UTR inh	Ba/F3 V617F tox	IEC-6 tox-1	BaF3 tox	aSyn UTR inh	KLF5 inh confirm	IEC-6 tox-2
CC(C)C/C(O)=C/c1nc2cc(Cl)ccc2oc1=O	3.8	9.3	7.3	0.9	3.4	-24.3	/	/
CCOc1ccc(N(C)S(=O)(=O)c2cc(-c3cc(C)no3)ccc2OC)cc1	2.4	/	/	2.7	/	-1.8	/	/
COc1ccc(C(=O)N/N=C/c2cc(Br)ccc2O)cc1OC	68.2*	/	15.6	4.1	-0.1	44.0	91.8*	-2.7
CCc1ccc(NC(=O)C(NS(=O)(=O)c2ccc3c(c2)CCN3C(C)=O)C(C)C)cc1 (configuration not stated)	-23.6	/	/	-3.7	/	-15.5	/	/
CC(C)Oc1ccc(C(=O)Nc2nc3ccccc3[nH]2)cc1	87.0*	/	/	13.8	/	81.5*	77.5*	5.5
CN1/C(=C\C=C(/C#N)C(=O)Nc2ccccc2F)C(C)(C)c2ccccc21	-39.5	-17.6	-1.2	1.1	6.8	25.5	/	/
